Test results: PubChem BioAssay AID651551 (Sanford-Burnham Center for Chemical Genomics, 2012)

These compounds were tested against PEG-3 (UniProt Q6IN02) (assay: GAPDH versus PEG-3 reporter suppression – cell-based, luminescence, counter-screen for PEG-3 promoter inhibitor project, SAR follow-up (AID 651551)). Conditions: HeLa PEG-Prom / GAPDH luciferase reporter, 6 or 24 h, run 3, 24 h; at 99 µM (top of the series).

Q: Which inhibition % (higher = more inhibition) does the source give for `Cc1ccc(Cl)cc1Nc1nc(-c2sc(NC(=O)c3ccco3)nc2C)cs1` here?
A: The inhibition % (higher = more inhibition) was -26.2%.

Q: For `O=C(Nc1nccs1)c1nn(-c2ccccc2)c(=O)c2ccccc12`, which inhibition % (higher = more inhibition) is on record?
A: The inhibition % (higher = more inhibition) was 29.1%.

Q: How did the inhibition % (higher = more inhibition) turn out when `Cc1nc(NC(=O)c2ccccc2)sc1-c1csc(Nc2ccccc2)n1` was run?
A: The inhibition % (higher = more inhibition) was 76.8%.

Q: For `CCn1cc(C(=O)NCc2ccco2)c(=O)c2cc(S(=O)(=O)N3CCCC3)ccc21`, which inhibition % (higher = more inhibition) is on record?
A: The inhibition % (higher = more inhibition) was 46.7%.

Q: `COc1ccc(-n2nc(C(=O)NCC(=O)Nc3cc(OC)c(OC)c(OC)c3)c3ccccc3c2=O)cc1OC` was tested. Which inhibition % (higher = more inhibition) did it give?
A: The inhibition % (higher = more inhibition) was 34.1%.

Q: `COc1ccccc1Nc1nc(-c2sc(NC(=O)c3ccco3)nc2C)cs1` was tested. Which inhibition % (higher = more inhibition) did it give?
A: The inhibition % (higher = more inhibition) was 21.6%.

Q: How did the inhibition % (higher = more inhibition) turn out when `O=C(Nc1nc2ccccc2s1)c1nn(-c2ccccc2)c(=O)c2ccccc12` was run?
A: Its inhibition % (higher = more inhibition) is -21.2%.

Q: How did the inhibition % (higher = more inhibition) turn out when `CCCn1nc(C(=O)Nc2nc(-c3ccccn3)cs2)c2ccccc2c1=O` was run?
A: The inhibition % (higher = more inhibition) was 40.8%.

Q: For `COc1ccc(-n2nc(C(=O)NCC(=O)Nc3ccc(OC)c(OC)c3)c3ccccc3c2=O)cc1`, which inhibition % (higher = more inhibition) is on record?
A: The inhibition % (higher = more inhibition) was 34.1%.

Q: For `CCCn1nc(C(=O)Nc2nc3ccccc3s2)c2ccccc2c1=O`, which inhibition % (higher = more inhibition) is on record?
A: The inhibition % (higher = more inhibition) was 16.5%.

Q: For `O=C(Nc1nc(-c2ccccc2)cs1)c1nn(-c2ccccc2)c(=O)c2ccccc12`, which inhibition % (higher = more inhibition) is on record?
A: Its inhibition % (higher = more inhibition) is 11.5%.

Q: How did the inhibition % (higher = more inhibition) turn out when `Cc1nc(NC(=O)c2ccccc2)sc1-c1csc(Nc2ccccc2Cl)n1` was run?
A: Its inhibition % (higher = more inhibition) is -104%.

Q: `COCCCNC(=O)c1ccc(Cn2c(=O)c3ccccc3n(Cc3ccccc3C#N)c2=O)cc1` was tested. Which inhibition % (higher = more inhibition) did it give?
A: The inhibition % (higher = more inhibition) was 73.4%.

Q: For `Cc1cc(NC(=O)c2ccccc2C)n(-c2nc3ccccc3[nH]2)n1`, which inhibition % (higher = more inhibition) is on record?
A: The inhibition % (higher = more inhibition) was 38%.

Q: `COc1ccc(Cl)cc1Nc1nc(-c2sc(NC(=O)c3ccccc3)nc2C)cs1` was tested. Which inhibition % (higher = more inhibition) did it give?
A: The inhibition % (higher = more inhibition) was 60.5%.

Q: `CCCn1nc(C(=O)Nc2nc(-c3ccncc3)cs2)c2ccccc2c1=O` was tested. Which inhibition % (higher = more inhibition) did it give?
A: Its inhibition % (higher = more inhibition) is 44.6%.
